Measured values reported in the supplement of paper PMC10981050.
Several values for one entry are separate records, joined by “and”; a condition that tells them apart may be missing. Identical values can stand only once. Counter-ions that a name gives are not always drawn.

How the values were obtained:
Assay in all cases: cell viability relative to vehicle control; higher = less cytotoxic
Details in all cases: 10 µM
K562 = system: K562
How it was run: (§1)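 Screening covered the Selleck bioactive, kinase and epigenetic probe libraries, less identity-inconsistent compounds, on CRISPR-edited mutant clones and isogenic wild-type clones of four leukaemia lines. Cells, at 2000 per well in 50 µL medium, received a single 10 µM acoustically dispensed dose. After 48 h the supernatant was removed and CellTiter-Glo luminescence was read. Viability was analysed in Genedata Screener as percent of the on-plate vehicle control.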

MARIMO = system: MARIMO
How it was run: as §1

MOLM14 = system: MOLM14
How it was run: as §1

OCI-AML2 = system: OCI-AML2
How it was run: as §1

Compound | cell viability (K562; SRSF2 genotype: SRSF2 P95H/wt) | cell viability (K562; SRSF2 genotype: SRSF2 wt/wt) | cell viability (MARIMO; SRSF2 genotype: SRSF2 P95H/wt) | cell viability (MARIMO; SRSF2 genotype: SRSF2 wt/wt) | cell viability (MOLM14; SRSF2 genotype: SRSF2 P95H/wt) | cell viability (MOLM14; SRSF2 genotype: SRSF2 wt/wt) | cell viability (OCI-AML2; SRSF2 genotype: P95H/wt) | cell viability (OCI-AML2; SRSF2 genotype: wt/wt)
Cc1ccc(Sc2ccccc2N2CCNCC2)c(C)c1 | 2.01% and 3.74% | 2.31% | 6.07% | 11.2% | 3.31% | 3.18% | 0.2% | 0.89%
CC(C)(C)NCC(O)c1ccc(O)c(CO)c1 (stereo not given) [Salbutamol] | 104% and 102% | 110% | 108% | 107% | 99.4% | 106% | 101% | 97.1%
COc1nc(OCc2cccc(-c3ccccc3)c2C)ccc1CNCCNC(C)=O [BMS202 (PD-1/PD-L1 inhibitor 2)] | 10.8% and 26.5% | 32.6% | 60.9% | 59% | 41.6% | 31.9% | 53.5% | 51.3%
CC=Cc1cc(OC)c2c(c1)C(C)C(c1ccc(O)c(OC)c1)O2 (stereo not given) [Dehydrodiisoeugenol] | 90.2% and 91.2% | 90.4% | 89.4% | 95.5% | 83.3% | 97.8% | 75.8% | 78.8%
O=C(Nc1nccs1)C(c1cc(F)ccc1O)N1Cc2ccccc2C1=O (stereo not given) | 103% and 94.9% | 96.6% | 94.6% | 105% | 98% | 97.6% | 93.9% | 100%
CCN(CC)CCCCNc1ncc2cc(-c3cc(OC)cc(OC)c3)c(NC(=O)NC(C)(C)C)nc2n1 | 46.4% and 47.9% | 49.4% | 54.2% | 51.9% | 48.3% | 47.7% | 38.1% | 40.1%
Cc1ccc(C(C)C)cc2c(C)ccc1-2 [Guaiazulene] | 97.5% and 99% | 110% | 102% | 101% | 93.5% | 105% | 107% | 93.4%
CCCNC(=O)Nc1ccc(Oc2ncnc3cc(OC)c(OC)cc23)cc1Cl | 99.4% and 106% | 99.8% | 108% | 113% | 92% | 105% | 99.5% | 101%
Cc1ccccc1CN1C2=NCCN2C(=O)C2=C1CCN(Cc1ccccc1)C2 [TIC10 analogue] | 98.2% and 97.9% | 95.9% | 104% | 104% | 103% | 103% | 88% | 101%
COc1cc2c(cc1OC(C)C)[C@H](c1ccc(Cl)cc1)N(c1ccc(N(C)C[C@H]3CC[C@H](N4CCN(C)C(=O)C4)CC3)cc1)C(=O)C2 | 68.8% and 72.1% | 68.4% | 67.8% | 71.8% | 0.15% | 0.13% | 0.22% | 2.94%
C=C(C)[C@@H]1CC[C@]2(C(=O)O)CC[C@]3(C)[C@H](CC[C@@H]4[C@@]5(C)CC[C@H](O[C@@H]6OC[C@H](O)[C@H](O)[C@H]6O[C@@H]6O[C@@H](C)[C@H](O)[C@@H](O)[C@H]6O)[C@@](C)(CO)[C@@H]5CC[C@]43C)[C@@H]12 [Pulchinenoside A] | 97.5% and 96.7% | 92% | 93.9% | 106% | 102% | 96.6% | 94.6% | 105%
CC(C)(C)OC(=O)N[C@H]1CCCCC/C=C\[C@@H]2C[C@@]2(C(=O)NS(=O)(=O)C2CC2)NC(=O)[C@@H]2C[C@@H](OC(=O)N3Cc4cccc(F)c4C3)CN2C1=O [Danoprevir (ITMN-191)] | 97.7% and 108% | 98.9% | 106% | 106% | 96.8% | 101% | 123% | 108%
CO/N=C(\C(=O)N[C@@H]1C(=O)N2C(C(=O)O)=C(CSC(=O)c3ccco3)CS[C@H]12)c1csc(N)n1 [Ceftiofur hydrochloride] | 98.4% and 82.1% | 83.7% | 89.1% | 93.9% | 91.5% | 93.5% | 93.4% | 95.4%
CC(c1cc2ccccc2s1)N(O)C(N)=O (stereo not given) [Zileuton] | 101% and 96.3% | 99.1% | 94.3% | 99.2% | 98.7% | 98.1% | 92.8% | 97.4%
CCCCCCCCCCCCCc1cccc(O)c1C(=O)O [Ginkgolic Acid (C130)] | 108% and 100% | 108% | 103% | 107% | 104% | 110% | 102% | 103%
CNC(=O)c1nn(C)c2c1C(C)(C)Cc1cnc(Nc3ccc(N4CCN(C)CC4)cc3)nc1-2 | 34% and 36.5% | 25.2% | 21.4% | 22.6% | 16% | 5.62% | 13.8% | 19.4%
CCc1c(Cl)c(O)c(Cl)c(O)c1C(=O)O[C@H]1[C@H](O)[C@H](OC)[C@H](OC/C2=C\C=C\C[C@H](O)/C(C)=C/[C@H](CC)[C@@H](O[C@@H]3OC(C)(C)[C@@H](OC(=O)C(C)C)[C@H](O)[C@@H]3O)/C(C)=C/C(C)=C/C[C@@H]([C@@H](C)O)OC2=O)O[C@@H]1C [Fidaxomicin] | 81.3% and 80.5% | 78.3% | 86.2% | 91.3% | 74.9% | 84.6% | 110% | 100%
CCN(CC)CC(=O)Oc1ccc(NC(C)=O)cc1 [Propacetamol hydrochloride] | 90.2% and 83.3% | 86.5% | 94.2% | 90.2% | 93.6% | 94.7% | 86.4% | 96.7%
O=C1NC(=O)C(c2ccccc2[N+](=O)[O-])=C1Nc1ccc(O)c(Cl)c1 | 107% and 104% | 104% | 98.5% | 91.9% | 90.7% | 107% | 122% | 120%
CN[C@@H]1[C@H](O)[C@H](NC)[C@H]2O[C@@]3(O)C(=O)C[C@@H](C)O[C@H]3O[C@@H]2[C@H]1O [Spectinomycin 2HCl] | 101% and 102% | 93.5% | 103% | 102% | 104% | 99% | 106% | 94.4%

Compound | cell viability (K562; SRSF2 genotype: SRSF2 P95H/wt) | cell viability (K562; SRSF2 genotype: SRSF2 wt/wt) | cell viability (MARIMO; SRSF2 genotype: SRSF2 P95H/wt) | cell viability (MARIMO; SRSF2 genotype: SRSF2 wt/wt) | cell viability (MOLM14; SRSF2 genotype: SRSF2 P95H/wt) | cell viability (MOLM14; SRSF2 genotype: SRSF2 wt/wt) | cell viability (OCI-AML2; SRSF2 genotype: P95H/wt) | cell viability (OCI-AML2; SRSF2 genotype: wt/wt)
CO/N=C(/C(=O)N[C@@H]1C(=O)N2C(C(=O)OCOC(=O)C(C)(C)C)=C(C)CS[C@H]12)c1csc(N)n1 [Cefetamet pivoxil hydrochloride] | 95.8% and 97% | 102% | 95% | 104% | 92.5% | 103% | 107% | 98.1%
CN1CCc2cc(Nc3ncc(C4CC4)c(NCCCNC(=O)C4CCC4)n3)ccc2C1 | 34.8% and 33.1% | 55.2% | 3.21% | 1.31% | 0.63% | 0.39% | 1.22% | 4.15%
CCOC(=O)N1CCN(c2ccc(OC[C@H]3CO[C@](Cn4ccnc4)(c4ccc(Cl)cc4Cl)O3)cc2)CC1 [Elubiol] | 43.3% and 36.5% | 41.8% | 29.3% | 28.8% | 39% | 21.1% | 10.3% | 15.9%
OCCN(CCO)c1nc(N2CCCCC2)c2nc(N(CCO)CCO)nc(N3CCCCC3)c2n1 [Dipyridamole (Persantine)] | 95.7% and 95.1% | 94.8% | 93.1% | 114% | 111% | 107% | 99.9% | 108%
CCOc1nc2cccc(C(=O)O)c2n1Cc1ccc(-c2ccccc2-c2noc(=O)[nH]2)cc1 [Azilsartan (TAK-536)] | 106% and 104% | 97.9% | 93.5% | 103% | 99.2% | 103% | 101% | 101%
CN1CCC(NC(=O)c2cc(-c3c(O)cc(O)cc3Oc3ccc([N+](=O)[O-])cc3)on2)CC1 | 17.4% and 26.5% | 23.6% | 29.8% | 23.9% | 1.68% | 1.87% | 17.5% | 19.7%
N[C@@H](Cc1cc(I)c(O)c(I)c1)C(=O)O [3,5-Diiodotyrosine Dihydrate] | 94.2% and 94.5% | 97.4% | 97% | 102% | 96.6% | 99.9% | 100% | 102%
O=S(=O)(NCCNCC=Cc1ccc(Br)cc1)c1cccc2cnccc12 | 77.6% and 78% | 75.8% | 61.2% | 69.1% | 43.2% | 50% | 38.7% | 43.2%
CCCCCCCCC[C@H](O)CC(=O)CCc1ccc(O)c(OC)c1 [10-Gingerol] | 92.4% and 91.5% | 98.5% | 91.1% | 92.4% | 90% | 94% | 82.5% | 82.4%
O=C(NCc1cccc(O)c1)Nc1nc(-c2ccncc2)cs1 | 92% and 95.8% | 106% | 65.6% | 85.8% | 25.3% | 60.8% | 18.8% | 27.6%
CC1(C)CC[C@]2(C(=O)O)CC[C@]3(C)C(=CC[C@@H]4[C@@]5(C)CC[C@H](O)C(C)(C)[C@@H]5CC[C@]43C)[C@@H]2C1 [Oleanolic Acid (Caryophyllin)] | 96.5% and 91.2% | 87.9% | 80.7% | 82.8% | 85.6% | 94.7% | 66.8% | 82.7%
C#Cc1cccc(Nc2ncnc3cc(OCCOC)c(OCCOC)cc23)c1 [Erlotinib(OSI-744)] | 83.5% and 94.5% | 84.8% | 75.9% | 84.8% | 79% | 84.6% | 77.9% | 84.4%
O=C(O)[C@H]1O[C@@H](Oc2cc3oc(-c4ccc(O)cc4)cc(=O)c3c(O)c2O)[C@H](O)[C@@H](O)[C@@H]1O [Scutellarin] | 103% and 99.4% | 96% | 100% | 104% | 102% | 105% | 101% | 109%
Cc1nc(Nc2n[nH]c3c2CN(C(=O)N[C@H](CN(C)C)c2ccccc2)C3(C)C)c2sccc2n1 | 13.2% and 22.6% | 14.3% | 5.65% | 3.34% | 0.49% | 0.42% | 0.9% | 10.7%
CC(C)=CCC[C@@H](C)CC=O [Citronellal] | 104% and 96.5% | 112% | 96.2% | 102% | 103% | 106% | 105% | 114%
NCCOCCOCCNC(=O)Cc1ccc(Nc2nc(NCc3ccc(F)cc3)nc(NCC3CCCCC3)n2)cc1 [AP-III-a4 (ENOblock)] | 81.5% and 90.7% | 87.5% | 94.3% | 97.1% | 16% | 14% | 75.2% | 79.6%
Cc1cc(C)nc(NS(=O)(=O)c2ccc(N)cc2)n1 [Sulfamethazine Sodium Salt] | 105% and 99.9% | 102% | 106% | 106% | 100% | 106% | 88.5% | 113%
COc1cc(C[C@@H](CO[C@@H]2O[C@H](CO)[C@@H](O)[C@H](O)[C@H]2O)[C@H](CO[C@@H]2O[C@H](CO)[C@@H](O)[C@H](O)[C@H]2O)Cc2ccc(O)c(OC)c2)ccc1O [Secoisolariciresinol diglucoside] | 96.7% and 93.6% | 98.9% | 90% | 101% | 101% | 98.5% | 96.8% | 104%
CC(NCCc1ccc(O)cc1)C(O)c1ccc(O)cc1 (stereo not given) [Ritodrine hydrochloride (Yutopar)] | 106% and 102% | 96.3% | 100% | 106% | 98.6% | 99.8% | 104% | 107%
Nc1ncnc2c1ncn2[C@@H]1O[C@H](CO)[C@@H](O)[C@@H]1O [Vidarabine (Vira-A)] | 94.6% and 101% | 97% | 89.9% | 93.4% | 92.5% | 96.1% | 101% | 102%
